{
  "source": "PubChem BioAssay AID504339",
  "about": "(National Center for Advancing Translational Sciences (NCATS), 2011)",
  "note": "About 17,000 (4.4%) of roughly 390,000 compounds were called active. Not shown: some 8% with an inconclusive outcome. Shown is part of a subset that was picked to be rich in actives. Unmarked numbers belong to inactive results. Calls come from the whole dose curve; as a rule, active = well fitted inhibition curve with a large enough effect; inconclusive = small, poorly fitted or top-dose-only effect; inactive = no such curve, though single readings can be large or run the other way. % is set by controls: 0 for no effect and ±100 for the full control effect; potency is the fitted concentration of half-maximal effect.",
  "data": [
    {"molecular_target": "Lysine-specific demethylase 4A (Homo sapiens) (UniProt O75164)", "sequence (O75164 whole entry, looked up, the tested form may be a part)": "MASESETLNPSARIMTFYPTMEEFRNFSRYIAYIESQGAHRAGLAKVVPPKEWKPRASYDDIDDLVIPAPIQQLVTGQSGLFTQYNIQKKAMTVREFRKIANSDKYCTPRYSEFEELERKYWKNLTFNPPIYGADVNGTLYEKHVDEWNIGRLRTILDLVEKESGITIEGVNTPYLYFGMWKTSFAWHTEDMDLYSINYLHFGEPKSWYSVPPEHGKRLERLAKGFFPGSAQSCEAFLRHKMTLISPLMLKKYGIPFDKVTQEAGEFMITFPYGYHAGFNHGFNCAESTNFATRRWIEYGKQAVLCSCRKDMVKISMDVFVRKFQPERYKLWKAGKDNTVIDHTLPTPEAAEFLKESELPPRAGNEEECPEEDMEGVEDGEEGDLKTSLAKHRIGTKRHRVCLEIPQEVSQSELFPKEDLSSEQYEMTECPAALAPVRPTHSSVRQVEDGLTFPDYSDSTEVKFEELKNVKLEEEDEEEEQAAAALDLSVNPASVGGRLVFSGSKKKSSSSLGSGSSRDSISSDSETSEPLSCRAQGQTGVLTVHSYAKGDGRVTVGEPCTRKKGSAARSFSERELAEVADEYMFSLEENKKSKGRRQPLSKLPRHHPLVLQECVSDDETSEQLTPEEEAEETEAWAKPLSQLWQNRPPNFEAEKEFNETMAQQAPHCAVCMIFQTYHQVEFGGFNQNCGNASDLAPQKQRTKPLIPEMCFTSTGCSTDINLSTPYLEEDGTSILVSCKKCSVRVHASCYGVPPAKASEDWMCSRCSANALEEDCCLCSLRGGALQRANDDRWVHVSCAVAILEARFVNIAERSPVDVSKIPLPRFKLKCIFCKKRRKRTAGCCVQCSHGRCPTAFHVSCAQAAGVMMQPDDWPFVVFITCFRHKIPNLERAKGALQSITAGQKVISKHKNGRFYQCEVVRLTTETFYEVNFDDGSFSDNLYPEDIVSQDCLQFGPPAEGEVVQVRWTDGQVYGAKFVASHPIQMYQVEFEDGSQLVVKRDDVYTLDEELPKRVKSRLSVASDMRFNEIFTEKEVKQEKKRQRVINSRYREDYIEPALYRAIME", "assay": "qHTS Assay for Inhibitors of JMJD2A-Tudor Domain; note: nearly all actives have a fitted effect of over 50% in size", "details": "AlphaScreen JMJD2A-Tudor / H3K4me3 peptide binding; series mostly up to 114 µM; activity change, negative = inhibition: at the top concentration", "text": "JMJD2A is a jumonji-domain-containing lysine demethylase that uses Fe(II) together with 2-OG to effect oxidative demethylation of histones. Methylation is one of many […] modification that affect epigenetic transcription. […] It is proposed that the functions of JmjD2A binding to the histones, is to maintain marks after they are installed and to spread the modifications by […], establishing a self-propagating cycle for rapid methylation over a large area of chromatin. […] Thus, small molecule targeting of the JMJD2A-tudor domain interaction with its target methylhistone mark is expected to enable sophisticated experiments probing the fine regulatory pathways leading to selective demethylation of a given methyllysine locus based on the methylation state of adjacent histone marks. A quantitative high throughput AlphaScreen has been developed to identify small molecule inhibitors based on a protocol published by NCGC and SGC [4].\nAlthough AlphaScreen has significant advantages with its utility in a variety of epigenetic target assays, the primary screening data provided in this deposition should be used with caution due to the prevalence of screening artifacts. The top compound concentration tested was high (>100uM) in this assay, which increases number of actives and potential artifacts. An AlphaScreen counterscreen is highly recommended to be run against any putative actives to eliminate non-specific artifacts. Alternatively, one can use other AlphaScreen assays in PubChem to filter out promiscuous hits.\n[1] Lee, J. et al. Distinct binding modes specify the recognition of methylated histone H3K4 and H4K20 by JMJD2A-tudor. Nat Struct Mol Biol. 15(1); 109-11. 2008. PMID: 18084306\n[2] Yasgar, et al. Compound Management for Quantitative High-Throughput Screening. JALA. 2008 Apr;13(2):79-89. PMID: 18496600\n[3] Inglese, et al. Quantitative high-throughput screening: a titration-based approach that efficiently identifies biological activities in large chemical libraries. Proc Natl Acad Sci. 1;103(31):11473-8. 2006. PMID: 16864780\n[4] Quinn et al. A homogeneous method for investigation of methyl-dependent protein-protein interactions in epigenetics. Nucleic Acids Res., 38(2):e11. 2010. PMID: […]\n[5] Baell,Holloway. New substructure filters for removal of pan assay interference compounds (PAINS) from screening libraries and for their exclusion in bioassays. J Med Chem. 53(7):2719-40. 2010. PMID: 20131845\nNIH Molecular Libraries Probe Production Network [MLPCN]\nNIH Chemical Genomics Center [NCGC]\nStructural Genomics Consortium (SGC)\nTo each well of a 1,536w plate, 2ul of JMJD2A-Tudor (final 100nM) and 1ul biotinylated histone peptide methylated at Lys4 [b-H3(1-18)K4me3] (final 50nM) were added in 1x PBS buffer, pH 7.4, containing 0.01% Tween-20, using a nanoliter dispenser. Formation of a protein-peptide complex proceeded at room temperature for 30 min. A Kalypsys pin-tool transferred 23nl of library compound solution in DMSO to each well. Following a 30 min incubation of the protein-peptide complex with compounds at room temperature, a mixture of 40 µg/mL each streptavidin-coated donor and nickel chelate acceptor AlphaScreen beads (final 10 µg/mL) was added in a 1ul dispense for a final volume of 4ul, followed by a brief centrifugation (1000 rpm, 1 min). Plates were incubated protected from the light for 20 min at room temperature. Microplates were then read on an EnVision multilabel plate reader using the 1,536 plate HTS AlphaScreen aperture (excitation time 80 ms, measurement time 240 ms).", "units": {"activity change, negative = inhibition": "%"}, "values": [
      {"smiles": "NC(=O)C1CCN(Cc2nc3c(Br)cc(Br)cc3c(=O)[nH]2)CC1", "Potency": "3.16 µM (active)"},
      {"smiles": "C=CCOc1c(CNn2cn[nH]c2=S)cccc1OC", "Potency": "3.55 µM (active)"},
      {"smiles": "CC1CCCCN1CC(=O)N1CCCc2c1c(=O)oc1ccc(OCc3ccccc3)cc21", "note": "(stereo not given)", "activity change, negative = inhibition": -29.8},
      {"smiles": "CCOC(=O)c1ccc(NC(=O)C2CC(=O)N(c3ccc(C(C)C)cc3)C2)cc1", "note": "(stereo not given)", "activity change, negative = inhibition": -15.4},
      {"smiles": "Cc1cccc(NC(=O)c2nnn(CC(=O)Nc3ccc(C(C)C)cc3)c2N)c1C", "activity change, negative = inhibition": 1.33},
      {"smiles": "Cc1oc(-c2ccccc2)nc1Cn1c(SCc2cccc(C(F)(F)F)c2)nc2cccnc21", "activity change, negative = inhibition": -35},
      {"smiles": "Cc1ccccc1CNC(=O)C1CCCN(S(=O)(=O)N(C)c2ccc(F)cc2)C1", "note": "(stereo not given)", "activity change, negative = inhibition": 3.66},
      {"smiles": "CCc1nccn1S(=O)(=O)c1cc(Br)ccc1Br", "activity change, negative = inhibition": -1.49},
      {"smiles": "COc1cc(OC)c(NC(=O)c2nc(-c3ccncc3)no2)cc1Cl", "activity change, negative = inhibition": -1.64},
      {"smiles": "Cc1cc(/C=N/NC(N)=O)c(C)n1C1CCCCC1", "activity change, negative = inhibition": -26.2},
      {"smiles": "Cc1ccc(-c2cc(C(=O)Oc3ccccc3Cl)no2)cc1C", "activity change, negative = inhibition": 101},
      {"smiles": "COc1ccc(-c2cc(C(=O)NC(Cc3c[nH]c4ccccc34)C(=O)O)c(C)o2)cc1OC", "note": "(stereo not given)", "Potency": "22.4 µM (active)"},
      {"smiles": "Cc1ccc(CN(C(=O)COc2ccc(Cl)cc2C)C2CCS(=O)(=O)C2)o1", "note": "(stereo not given)", "Potency": "11.2 µM (active)"},
      {"smiles": "Cc1ccc(NC(=O)c2ccc(CSc3ncnc4nc[nH]c34)cc2)c(C)c1", "activity change, negative = inhibition": -6.81},
      {"smiles": "COc1cc(N2CCCC2)c(OC)cc1/C=C(/C#N)c1cccc(Br)c1", "Potency": "17.8 µM (active)"},
      {"smiles": "CCCCOc1ccc(NC(=O)c2cc3c(n(-c4ccc(Cl)cc4)c2=O)CCCC3=O)cc1", "activity change, negative = inhibition": -21.3},
      {"smiles": "COC(=O)c1c(NC(=O)CCCOc2ccccc2)sc2c1CCC(C)C2", "note": "(stereo not given)", "activity change, negative = inhibition": 37.4},
      {"smiles": "Cc1cc(C)cc(OCC(=O)Nc2c(C(=O)c3ccccc3)oc3ccccc23)c1", "activity change, negative = inhibition": 12.7},
      {"smiles": "COc1ccc(NC(=O)[C@H](NC(=O)[C@@H]2Cc3ccccc3CN2)c2ccccc2)cc1", "activity change, negative = inhibition": -9.09},
      {"smiles": "CCOc1ccc(CNCc2c(C(=O)O)c(C)n(Cc3cccc(OC)c3)c2C)cc1OC", "activity change, negative = inhibition": -26.2},
      {"smiles": "Cc1cccc(N2CCN(C(=O)CCSCc3ccccc3F)CC2)c1C", "activity change, negative = inhibition": 5.2},
      {"smiles": "CCOC(=O)C1CCCN(C(=O)c2ccc(-n3ccc4ccccc43)s2)C1", "note": "(stereo not given)", "activity change, negative = inhibition": 45.1},
      {"smiles": "Cc1ccccc1OCC(=O)Nc1c(C(=O)Nc2ccccc2F)oc2ccccc12", "activity change, negative = inhibition": -2.65},
      {"smiles": "Cc1ccc(-n2c(C)cc(C(=O)CN3C(=O)C(=O)N(C4CCCC4)C3=O)c2C)cc1", "Potency": "31.6 µM (active)"},
      {"smiles": "CC(=O)c1ccc(NC(=O)Cn2c(=O)oc3ccccc32)cc1", "activity change, negative = inhibition": -6.82},
      {"smiles": "CCCNc1ncnc2c1c(-c1ccccc1)cn2-c1ccc(OCC)cc1", "activity change, negative = inhibition": -30},
      {"smiles": "NS(=O)(=O)c1ccc(NC(=O)CSc2nnc3c(n2)[nH]c2ccccc23)cc1", "activity change, negative = inhibition": -6.12},
      {"smiles": "N#Cc1c(-c2ccccc2)c(-c2ccccc2)n[nH]c1=O", "activity change, negative = inhibition": -7.47},
      {"smiles": "Cc1ccc(-n2nc(CO)c(C(=O)NCCc3ccccc3)n2)cc1", "activity change, negative = inhibition": -23.3},
      {"smiles": "O=C(c1ccco1)n1nc(-c2ccc(Cl)cc2)nc1NCc1ccccc1", "activity change, negative = inhibition": 3.78},
      {"smiles": "CN(C(=O)CSc1nnc(NC(=O)Nc2ccccc2)s1)c1ccccc1", "activity change, negative = inhibition": -10.4},
      {"smiles": "Cc1ccc(NC(=O)CN2c3ccccc3S(=O)(=O)c3ccccc32)cc1F", "activity change, negative = inhibition": -10.6},
      {"smiles": "CCC1CN(S(=O)(=O)c2cc(-c3cc(C)no3)ccc2C)c2cc(C)ccc2O1", "note": "(stereo not given)", "activity change, negative = inhibition": -13.3},
      {"smiles": "C#CCOc1ccc(C2CC(=O)Nc3c2c(C)nn3-c2nc(C)cc(C)n2)cc1", "note": "(stereo not given)", "activity change, negative = inhibition": -27.2},
      {"smiles": "Cc1ccc(NC(=O)NNC(=O)c2sccc2-n2cccc2)cc1", "activity change, negative = inhibition": -27},
      {"smiles": "CCCOc1ccc(C2c3c(-c4ccccc4O)n[nH]c3C(=O)N2Cc2cccnc2)cc1", "note": "(stereo not given)", "activity change, negative = inhibition": -21.1},
      {"smiles": "Cc1ccc(-c2nn(-c3ccccc3)cc2/C=C2\\SC(=S)N(CCCCCC(=O)O)C2=O)o1", "Potency": "14.1 µM (active)"},
      {"smiles": "C#CC(CCN1CCCCC1)(OC)c1ccccc1", "note": "(stereo not given)", "activity change, negative = inhibition": -6.8},
      {"smiles": "O=C(NCc1ccccc1Cl)c1cccn1-c1nnc(N2CCCCC2)s1", "activity change, negative = inhibition": -28.2},
      {"smiles": "CCN(CC)S(=O)(=O)c1ccc(NC(=O)c2cccnc2Cl)c(NC(=O)c2cccnc2Cl)c1", "Potency": "31.6 µM (active)"},
      {"smiles": "O=C(Nc1ccccc1Cl)N1CCC(CN2CCCCC2)CC1", "activity change, negative = inhibition": 3.85},
      {"smiles": "CCN(CC)c1ccc(NC(=O)CN2C(=O)c3cccnc3Oc3ccc(Cl)cc32)c(C)c1", "activity change, negative = inhibition": -16.8},
      {"smiles": "COc1ccc(C(=O)c2oc3ccccc3c2NC(=O)COc2cccc(C)c2)cc1", "activity change, negative = inhibition": -1.6},
      {"smiles": "Cc1ccc(C(=O)Nc2ccc(C)c(S(=O)(=O)N(C)C)c2)s1", "activity change, negative = inhibition": -9.67},
      {"smiles": "COc1c(O)ccc2c1CN1CCc3cc4c(cc3C1C2)OCO4", "note": "(stereo not given)", "Potency": "44.7 µM (active)"},
      {"smiles": "CCC1CCCCN1C(=S)Nc1ccc(SC(F)F)cc1", "note": "(stereo not given)", "activity change, negative = inhibition": -6.16},
      {"smiles": "O=C(CSc1n[nH]c(-c2ccccc2)n1)N1CCCCC1", "activity change, negative = inhibition": 4.87},
      {"smiles": "O=C(Nc1ccccc1Cl)N1CCC(CN2CCCC2)CC1", "activity change, negative = inhibition": -21.8},
      {"smiles": "O=C(NNc1ccccn1)c1ccc(Cl)nc1", "Potency": "4.47 µM (active)"},
      {"smiles": "CN(C(=O)CCN1C(=O)/C(=C/c2ccccc2F)SC1=S)C1CCS(=O)(=O)C1", "note": "(stereo not given)", "activity change, negative = inhibition": -19.3}
    ]}
  ]
}
